Screening data from PubChem.
TRPV1 agonist – HTS Assay for Compounds that Act as Agonists of the Vanilloid Receptor 1; Transient receptor potential cation channel subfamily V member 1 (Homo sapiens), Q8NER1; TRPV1-expressing cells, Fluo-8 calcium influx, agonist mode; activation, % at 8.33 µM; 0.19% of 320,000 active; AID 540275, 2011; in the data active means activation above about 80%; inconclusive means between about 30% and that limit; further: 0% is about no effect
Target sequence (Q8NER1 whole entry, looked up): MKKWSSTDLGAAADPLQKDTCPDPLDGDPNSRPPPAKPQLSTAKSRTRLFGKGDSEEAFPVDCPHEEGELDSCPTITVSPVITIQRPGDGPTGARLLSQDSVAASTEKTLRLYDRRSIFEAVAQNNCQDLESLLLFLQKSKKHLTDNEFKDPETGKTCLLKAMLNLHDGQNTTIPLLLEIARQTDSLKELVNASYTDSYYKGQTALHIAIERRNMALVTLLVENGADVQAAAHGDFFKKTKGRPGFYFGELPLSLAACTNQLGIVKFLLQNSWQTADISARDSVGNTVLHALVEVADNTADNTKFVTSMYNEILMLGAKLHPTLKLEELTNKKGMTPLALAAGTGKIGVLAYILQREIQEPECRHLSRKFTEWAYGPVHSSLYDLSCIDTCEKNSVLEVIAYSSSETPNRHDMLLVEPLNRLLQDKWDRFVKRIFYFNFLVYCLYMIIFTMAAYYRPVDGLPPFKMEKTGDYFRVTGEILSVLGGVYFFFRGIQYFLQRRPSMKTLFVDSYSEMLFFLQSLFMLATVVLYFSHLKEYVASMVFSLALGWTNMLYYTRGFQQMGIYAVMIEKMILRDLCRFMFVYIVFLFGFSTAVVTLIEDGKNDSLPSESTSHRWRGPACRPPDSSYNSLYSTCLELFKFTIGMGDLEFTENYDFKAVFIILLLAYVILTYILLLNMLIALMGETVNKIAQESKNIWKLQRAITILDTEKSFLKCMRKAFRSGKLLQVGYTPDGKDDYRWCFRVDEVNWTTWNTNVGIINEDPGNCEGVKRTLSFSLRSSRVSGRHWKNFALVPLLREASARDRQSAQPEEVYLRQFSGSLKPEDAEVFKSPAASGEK
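TRPV1-expressing cells were cultured overnight at 35.5C and loaded with Fluo-8 calcium dye for 40 to 90 min at room temperature. After a 10 s baseline, compound was added and calcium influx was read kinetically for 3 min (ex 480/em 520 nm).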
RORgamma inh – qHTS for inhibitors of ROR gamma transcriptional activity; Nuclear receptor ROR-gamma (Mus musculus), P51450; Drosophila S2 Gal4-RORgamma UAS-luciferase reporter, 20 h; Potency, µM (series often up to 53.6 µM), for inactives: top-dose activity change, negative = inhibition, hits mostly inhibitors; 5.4% of 310,000 active; AID 2551, 2010; further: potency means the concentration at half of the fitted maximal effect; on the % scale 0 is the no-effect control and ±100 the full control effect; nearly all actives have a fitted effect of over 60% in size
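Using a luciferase readout, inhibitors were identified by reduced reporter activity in Drosophila cells coexpressing a copper-inducible Gal4–ROR gamma fusion and UAS-driven Photinus luciferase, incubated 20 hr after 700 uM copper sulfate.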
Gal4-VP16 FLuc – VP16 counterscreen qHTS for inhibitors of ROR gamma transcriptional activity | Drosophila S2 Gal4-VP16 UAS-luciferase, luminescence, 20 h | Potency, µM (doses to about 53.6 µM), for the others: at the highest dose activity, negative = inhibition, hits mostly inhibitors | 3.5% of 310,000 active | AID 2546, 2010;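 further: Gal4-VP16 expression switched on by copper sulfate through the metallothionein promoter; potency means the concentration at half of the fitted maximal effect; on the % scale 0 is the no-effect control and ±100 the full control effect; nearly all actives have a fitted effect of over 50% in size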
TRPV1 PAM – HTS Assay for Compounds that Act as Potentiators of the Vanilloid Receptor 1 | TRPV1-expressing cells, Fluo-8 calcium influx, capsaicin EC20 potentiation | potentiation, % at 8.33 µM | 0.02% of 320,000 active | AID 540277, 2011; in the data active means potentiation above about 80%; inconclusive means between about 30% and that limit; further: 0% is about no effect
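Fluo-8 calcium influx in TRPV1-expressing cells, kinetic read (ex 480/em 520 nm). Compound added and read 3 min for agonist activity, followed by capsaicin at EC20 final and 2 min further read for enhancement.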
uPA surface inh – qHTS for Inhibitors of Cell Surface uPA Generation | 0.31% of 330,000 active | cell surface uPA generation assay, qHTS | Potency, µM (series often up to 38.3 µM), inactives show top-dose activity change, negative = inhibition, usual class: inhibitors; active means well fitted inhibition curve with a large enough effect; inconclusive means small, poorly fitted or top-dose-only effect; inactive means no such curve, though single readings can be large or run the other way; tested in mouse RAW 264.7 cells; further: potency means the concentration at half of the fitted maximal effect; on the % scale 0 is the no-effect control and ±100 the full control effect; nearly all actives have a fitted effect of over 55% in size
* = called active by the depositor; i = inactive; u = inconclusive; x = no result given; [ ] = dose if it differs, or a comment. Only some compounds are listed: those with a hit (about 5.8% of all), similar ones and a draw of the others. Unless noted, the call rests on the fitted dose curve; in most records, active means well fitted curve in the direction sought with a large enough effect; inconclusive means small, poorly fitted or top-dose-only effect, or another doubt; inactive means no such curve, though single readings can be large; an effect the other way counts as inactive or inconclusive.

SMILES | TRPV1 agonist | RORgamma inh | Gal4-VP16 FLuc | TRPV1 PAM | uPA surface inh
CC1CCN(C(=S)NC(=O)c2ccccc2)CC1 | -2.4 | 2.82µM* | 4.47µM* | 10.9 | 3.8%
Cc1cccc(N2CCN(C(=O)Cn3sc4nc(C)cc(C)c4c3=O)CC2C)c1 (stereo not drawn) | 7.5 | 7.08µM* | 12.6µM* | 22.5 | u
Cc1ccc(S(=O)(=O)NCCC2(C(C)C)CCOC(C)(C)C2)cc1 (stereo not drawn) | 12.2 | 0.6% | -1.5% | -7.5 | 11.0%
CNS(=O)(=O)c1c(C)cc(C)c(N(C)S(=O)(=O)c2ccccc2)c1C | 6.7 | -19.0% | 6.4% | 15.3 | 3.1%
O=C(NCCCN1CCOCC1)c1nn(-c2ccccc2)c(=O)c2ccccc12 | 0.2 | x | x | 2.9 | -0.7%
Cc1nn(C)cc1/C=N/NC(=S)Nc1ccccc1 | 5.9 | 0.891µM* | 2.24µM* | -8.5 | 5.0%
CCn1nnc(NC(=O)c2ccc(C(C)(C)C)cc2)n1 | -1.0 | 12.6µM* | 12.6µM* | -3.8 | -9.6%
CCc1nnc(N/N=C/c2ccc(-c3ccc([N+](=O)[O-])cc3)o2)n1N | 10.6 | 3.55µM* | u | 5.2 | -4.3%
Cc1ccc(F)cc1CNC(=O)c1cc(COc2ccc3ncccc3c2)on1 | 27.3 | u | 11.2µM* | -1.9 | -7.0%
CCn1c(-c2ccc(F)cc2)n[nH]c1=S | -0.4 | 1.12µM* | 2µM* | -13.7 | 3.4%
C/C(=N/NC(=O)c1cccs1)c1ccc(N2CCOCC2)cc1 | 3.0 | -8.6% | u | -1.4 | 0.4%
CC(=O)NNC(=S)NC(=O)C(c1ccccc1)c1ccccc1 | -1.9 | u | 2.7% | 1.5 | u
CCOC(=O)N1CCN(c2c(NCc3ccc(Cl)cc3)c(=O)c2=O)CC1 | 3.2 | -12.7% | -7.5% | -3.9 | 2.82µM*
CCCN(Cc1ccccc1)C(=S)Nc1ccc(SC(F)F)cc1 | 12.6 | 8.91µM* | u | 2.2 | 7.5%
CCCCCCCCCCCCCCOc1ccc(C(=O)O)o1 | x | -23.4% | -2.7% | x | x
COc1cc2c(cc1OC)C(c1ccc(-c3cc(Cl)ccc3Cl)o1)=NCC2 | 23.5 | 0.5% | -0.6% | 13.2 | -0.5%
Cc1cccc(Nc2nc(N)nc(CN3CCN(c4ccccc4F)CC3)n2)c1 | x | x | x | x | -4.2%
COc1ccccc1NC(=S)NC(=O)c1c(-c2ccccc2Cl)noc1C | 16.7 | 2.51µM* | 15.8µM* | -4.1 | 10.7%
CC1(C)S[C@@H]2[C@H](NC(=O)COc3ccccc3)C(=O)N2[C@H]1C(=O)O (tested in a mixture with another compound) | x | 3.3%[16.9 µM] | 3.6%[17 µM] | x | x
CCCCOCC(O)CCc1n[nH]c(=S)n1-c1ccccc1 (stereo not drawn) | 0.5 | -44.6% | -5.6% | 12.7 | 4.7%
O=C(N/N=C/c1cn(-c2ccccc2)nc1-c1cccnc1)c1cccnc1 | 1.4 | 14.1µM* | u | 3.0 | -2.5%
CC(=O)N1CCC2(CC1)CN(C(=O)Nc1cccc(C#N)c1)C2 | x | 2.8% | u | x | x
O=C(CCl)Nc1cccc(S(=O)(=O)NC2=NCCCCC2)c1 | x | x | x | x | 2.51µM*
O=C(N/N=C/c1ccc2c(c1)OCCO2)c1ccncc1 | 17.4 | -4.3% | 0.1% | -17.4 | 2.4%
CS(=O)(=O)c1ccc(CNC(=O)[C@H]2C[C@@H]2[C@H](NP(=O)(c2ccccc2)c2ccccc2)c2ccccc2)cc1 | x | 24.5% | -10.1% | x | x
SMILES | TRPV1 agonist | RORgamma inh | Gal4-VP16 FLuc | TRPV1 PAM | uPA surface inh
CC(=O)Nc1cccc(C(=O)/C=C/c2ccc[nH]2)c1 | 9.8 | 38.0% | 7.6% | -12.9 | -4.6%
CN1CCc2cc(O)c(O)cc2C1Cc1ccc(O)c(O)c1 (stereo not drawn) | x | 4.0% | -11.9% | x | x
CC(=O)NCCn1c(SCC#N)nc2ccccc2c1=O | -2.6 | 0.224µM* | 3.7% | -1.0 | 1.0%
COc1ccccc1NC(=S)NCCC(c1ccccc1)c1ccccc1 | 12.0 | 11.2µM* | u | -4.2 | 4.8%
NC(=S)Cc1ccccc1Cl | 1.0 | 10µM* | -26.0% | 7.3 | 1.5%
CC(O)(c1ccc(Cl)cc1)c1ccc(Cl)cc1 | x | -5.0% | u | x | x
S=C(NCCc1ccccc1)Nc1ccc(Nc2ccccc2)cc1 | 10.8 | 5.01µM* | 12.6µM* | 5.8 | 1.0%
CCN(CC)CCNC(=O)c1nn(-c2ccc(Cl)cc2)c2c1CCc1cc(OC)ccc1-2 | x | x | x | x | 3.2%
CS(=O)(=O)N(CC(=O)N1CCOCC1)c1ccccc1 | 2.9 | -13.7% | 2.7% | -1.1 | -1.1%
CCCCOc1ccc(-c2nc(/C=N/c3nccs3)c(O)o2)cc1 | -0.9 | u | -5.4% | 1.7 | 0.2%
COc1ccc(C(c2c(C)n(C)n(-c3ccccc3)c2=O)c2c(C)n(C)n(-c3ccccc3)c2=O)c(OC)c1OC | -1.9 | u | -1.5% | u | -1.9%
CN(C)c1ccc(C(=O)N/N=C/c2ccccn2)cc1 | 13.2 | 12.6µM* | u | -14.9 | -28.2%
Cc1cc(=O)n(Cc2ccc(OC(C)C)cc2)c(=S)[nH]1 | 8.1 | 7.94µM* | u | -2.7 | -2.7%
C=CCN=c1scc(-c2ccc(F)cc2)n1/N=C/c1ccccn1 | 3.4 | 8.91µM* | 11.2µM* | -8.2 | -14.0%
CC(C)c1ccc(C(=O)NN2CCOCC2)cc1 | 4.2 | u | u | -34.0 | 4.1%
CN(C)S(=O)(=O)c1cccc(NC(=O)c2cncc(Br)c2)c1 | 19.2 | u | u | -4.7 | 2.8%
CCN(CC)S(=O)(=O)c1ccc(C)c(NC(=S)N2CCN(Cc3ccc4c(c3)OCO4)CC2)c1 | 13.7 | 11.2µM* | 22.4µM* | -13.2 | -0.3%
COc1ccc(C(=O)NC(=S)NCc2ccc(-c3nc4ccccc4o3)cc2)cc1OC | -4.9 | 1.26µM* | 2.51µM* | 7.4 | x
COc1ccc(-c2cc(C(=O)N(C)CC(=O)Nc3cccc(F)c3)c3ccccc3n2)cc1 | 13.1 | x | x | -2.5 | u
COC(=O)[C@@H]1C[C@@]2(O)[C@@H](O)[C@@H](O)[C@@H](O)C[C@H]2N1CC1CC1 | x | -18.1% | -7.5% | x | x
Cn1cc(C(=O)N/N=C/C(Br)=C\c2ccccc2)ccc1=O | x | u | 4.0% | x | -6.4%
CC(=O)O[C@H]1C[C@H]2CC[C@@H]3[C@@H](CC[C@]4(C)[C@H](OC(C)=O)[C@H]([N+]5(C)CCCCC5)C[C@@H]34)[C@]2(C)C[C@H]1[N+]1(C)CCCCC1 | x | -0.6%[16.9 µM] | -2.9%[17 µM] | x | x
S=C(NCCN1CCOCC1)N/N=C/c1ccccc1 | -1.5 | 12.6µM* | u | -3.9 | 0.0%
